Here are results for 15 compounds from PubChem BioAssay (EPA / NIEHS).

A word on the AC50: it is the concentration at which the activity in the assay is half-maximal.

Several values for one entry are separate records, joined by “and”; a condition that tells them apart may be missing. Equal entries are not always repeated. The source holds several records for some structures; these can differ, active in one and inactive in another. Activity calls are given as the source filed them. Rule for the calls: active = hit-call score of the fitted dose curve at least 0.9, where 1 is the maximum; inactive = score below 0.9.

Assay [1] concerns the target Nuclear respiratory factor 1 (Homo sapiens) (UniProt Q16656). As to the kind of experiment: ATG_NRF1_CIS: Attagene CIS-FACTORIAL HepG2 Assay for human Nuclear Respiratory Factor 1 (NRF1) Orphan Gene (AID 2282987). As to conditions: HepG2 NRF1 cis-element reporter, Attagene multiplex; actives raise or lower the signal. The method, boiled down:
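Reporter mRNA induction or loss in HepG2 cells after 24 h dosing; cis-regulated reporter constructs report endogenous transcription-factor activity. Quantified by RT-PCR/capillary electrophoresis fluorescence, DMSO-referenced.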

Assay [2] in a line: ATG_NFI_CIS: Attagene CIS-FACTORIAL HepG2 Assay for human Nuclear Factor I (NFI) (AID 2282989). The following applies: HepG2 cis-regulatory reporter, NFI response element transcription; actives raise or lower the signal. A digest of the protocol:
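Cells: human liver HepG2, transiently transfected with promoter-regulated reporter transcription units. Exposure 24 h. Detection: fluorescent RT-PCR products separated by capillary electrophoresis, normalised to DMSO negative control.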

Assay [3] concerns the target Myc proto-oncogene protein (Homo sapiens) (UniProt P01106). Nature of the assay: ATG_Myc_CIS: Attagene CIS-FACTORIAL HepG2 Assay for human Myelocytomatosis (Myc) Proto-Oncogene Transcription Factor (AID 2282990). As to conditions: HepG2, Attagene cis-reporter transcription factor activity; actives raise or lower the signal. A digest of the protocol:
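Transiently transfected HepG2 cells bearing cis-promoter reporter units for endogenous transcription factors; 24 h exposure. Reporter mRNA measured by RT-PCR, 6-FAM primer extension, HpaI cut and capillary electrophoresis; bidirectional fit relative to DMSO.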

Assay [4] in a line: ATG_Oct_MLP_CIS: Attagene CIS-FACTORIAL HepG2 Assay for human Octamer-Binding Transcription Factor (Oct) (AID 2282993). As to conditions: HepG2 Attagene cis-factorial Oct reporter, mRNA; actives raise or lower the signal. The method, boiled down:
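HepG2, transient MRTU transfection, cis promoter elements; 24 h dosing; RT-PCR/CE fluorescence read-out of reporter mRNA; fit both directions vs DMSO.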

Assay [5] addresses Cellular tumor antigen p53 (Homo sapiens) (UniProt P04637). Nature of the assay: ATG_p53_CIS: Attagene CIS-FACTORIAL HepG2 Assay for human p53 Transcription Factor (AID 2282994). The following applies: HepG2 p53 cis-element reporter, Attagene mRNA; actives raise or lower the signal. A digest of the protocol:
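Multiplexed reporter mRNA assay in human HepG2 liver cells; cis-regulated units report endogenous factor activity. Values come from bidirectional curve fitting against DMSO negative control after 24 h treatment.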

The nature of assay [6]: BSK_3C_TissueFactor: BioMAP Diversity Plus: 3C Assay for Tissue Factor Biomarker Activity (AID 2282997). As to conditions: BioMAP 3C HUVEC, tissue factor biomarker readout; actives raise or lower the signal. The method, boiled down:
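Values derive from bidirectional curve fitting against DMSO of Tissue Factor ELISA signals, taken 24 h after dosing primary human umbilical vein endothelial cells.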

Assay [7] in a line: BSK_3C_uPAR: BioMAP Diversity Plus: 3C Assay for Urokinase-type plasminogen activator receptor (uPAR) Biomarker Activity (AID 2282998). As to conditions: BioMAP 3C HUVEC, uPAR biomarker ELISA; actives raise or lower the signal. A digest of the protocol:
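A multiplexed primary-cell system built on human umbilical vein endothelium was used, with chemical present for 24 h before reading. Cell-surface uPAR was detected by ELISA; signal change in either direction counted against DMSO.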
For orientation: In an ELISA, binding on a coated surface is turned into a signal by an enzyme label.

Assay [8] is described as follows: BSK_3C_VCAM1: BioMAP Diversity Plus: 3C Assay for Vascular cell adhesion molecule 1 (VCAM1) Biomarker Activity (AID 2282999). The following applies: BioMAP 3C HUVEC, VCAM1 ELISA, cytokine-stimulated; actives raise or lower the signal. The method, boiled down: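 Human umbilical vein endothelial cells (3C system), biomarker read by ELISA 24 h after dosing; bidirectional fit against DMSO baseline. Cytotoxicity tracked by SRB total-protein staining in parallel cultures at biomarker time.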

The nature of assay [9]: ATG_NRF2_ARE_CIS: Attagene CIS-FACTORIAL HepG2 Assay for human Nuclear Factor Erythroid 2 Related Factor 2 (NFR2) response to Antioxidant Response Elements (ARE) (AID 2282992).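 For AC50: reporter mRNA level measured by RT-PCR and capillary electrophoresis fluorescence.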 As to conditions: HepG2 Attagene ARE/NRF2 reporter, transcription factor activity; actives raise or lower the signal. A digest of the protocol: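 Multiplexed reporter mRNA profiling in HepG2 after a 24 h chemical exposure. Curves fitted in both directions relative to DMSO negative control.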

Assay [10] in a line: ATG_NF_kB_CIS: Attagene CIS-FACTORIAL HepG2 Assay for human Nuclear Factor Kappa B (NF-kB) (AID 2282991). The following applies: HepG2 Attagene cis-factorial NF-kB reporter mRNA; actives raise or lower the signal. The method, boiled down:
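DMSO served as negative control and baseline for bidirectional curve fitting. Transiently transfected HepG2 cells were dosed for 24 h, then reporter transcripts were measured by RT-PCR with capillary electrophoresis detection.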

Myc proto-oncogene protein (Homo sapiens), sequence (P01106 whole entry, looked up): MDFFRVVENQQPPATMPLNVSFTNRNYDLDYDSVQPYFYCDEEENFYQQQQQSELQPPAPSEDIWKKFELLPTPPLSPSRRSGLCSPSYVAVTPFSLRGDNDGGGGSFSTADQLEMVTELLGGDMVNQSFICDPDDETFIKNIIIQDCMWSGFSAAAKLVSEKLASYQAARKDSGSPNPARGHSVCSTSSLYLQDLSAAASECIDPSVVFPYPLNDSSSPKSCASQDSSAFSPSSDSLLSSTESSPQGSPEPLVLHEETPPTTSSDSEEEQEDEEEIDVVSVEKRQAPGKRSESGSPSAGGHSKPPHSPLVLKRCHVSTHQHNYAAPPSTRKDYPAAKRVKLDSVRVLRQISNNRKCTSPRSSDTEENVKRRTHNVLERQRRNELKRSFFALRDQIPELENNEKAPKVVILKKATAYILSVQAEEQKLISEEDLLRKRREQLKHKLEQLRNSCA
Cellular tumor antigen p53 (Homo sapiens), sequence (P04637 whole entry, looked up): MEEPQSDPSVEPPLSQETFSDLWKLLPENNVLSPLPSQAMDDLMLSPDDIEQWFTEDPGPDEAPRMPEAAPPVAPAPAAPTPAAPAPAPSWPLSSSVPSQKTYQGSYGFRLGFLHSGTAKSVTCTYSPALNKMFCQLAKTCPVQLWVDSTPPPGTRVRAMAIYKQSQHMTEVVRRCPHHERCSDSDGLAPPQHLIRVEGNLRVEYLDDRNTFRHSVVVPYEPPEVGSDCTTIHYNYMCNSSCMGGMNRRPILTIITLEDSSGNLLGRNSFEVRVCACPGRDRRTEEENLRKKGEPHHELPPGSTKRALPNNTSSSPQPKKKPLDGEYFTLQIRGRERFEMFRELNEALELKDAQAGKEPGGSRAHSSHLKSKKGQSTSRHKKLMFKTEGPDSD
Nuclear respiratory factor 1 (Homo sapiens), sequence (Q16656 whole entry, looked up): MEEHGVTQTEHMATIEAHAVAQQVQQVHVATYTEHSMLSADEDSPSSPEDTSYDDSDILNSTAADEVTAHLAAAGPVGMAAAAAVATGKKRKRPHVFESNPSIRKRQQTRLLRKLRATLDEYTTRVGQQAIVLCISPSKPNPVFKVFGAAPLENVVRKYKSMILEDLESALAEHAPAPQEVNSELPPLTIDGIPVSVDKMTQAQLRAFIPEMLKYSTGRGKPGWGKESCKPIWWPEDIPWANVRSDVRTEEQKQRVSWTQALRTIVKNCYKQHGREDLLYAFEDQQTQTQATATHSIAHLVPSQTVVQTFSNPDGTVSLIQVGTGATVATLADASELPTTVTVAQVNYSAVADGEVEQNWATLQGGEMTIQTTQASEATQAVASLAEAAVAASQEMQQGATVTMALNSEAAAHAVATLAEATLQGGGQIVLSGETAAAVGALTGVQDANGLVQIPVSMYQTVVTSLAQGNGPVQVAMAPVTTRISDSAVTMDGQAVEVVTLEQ

Take `Clc1ccc(C(c2ccccc2Cl)C(Cl)(Cl)Cl)cc1` (stereo not given): the concentration at half-maximal activity (AC50) was 120 µM (active) in [1]; 107 µM (active) and 70.5 µM (active) in [2]; 111 µM (active) in [3]; 70.5 µM (active) and 104 µM (active) and 42.3 µM (active) in assay [4]; 20.9 µM (active) in assay [6]; 21.3 µM (active) in [7]. Also, the AC50 in assay [8] was 21 µM (active). Further, the compound was called inactive in [1], in assay [2], in assay [3], in [4] and in assay [5].
Consider `Cc1cccc([N+](=O)[O-])c1`, for which the compound was called inactive in [1], in assay [2], in assay [3], in assay [9], in assay [4] and in assay [5]. The outcome in assay [6], in [7] and in assay [8] was inactive.
For the compound `CCCCCCOC(=O)c1ccccc1C(=O)OCCCCCC`, the compound was classed as inactive in [1], in assay [2], in assay [3], in [10], in [4] and in assay [5]. The result in [6], in assay [7] and in assay [8] was inactive.
In the case of `Oc1ccc(C(c2ccc(O)cc2)(C(F)(F)F)C(F)(F)F)cc1`, the result in assay [1], in assay [2], in assay [3], in assay [10], in assay [4] and in [5] was inactive. The AC50 in assay [2] was 17.7 µM (active); in assay [3], 20.3 µM (active); in assay [9] it was 11.1 µM (active) [middle of 4 runs]; in assay [4], 16.3 µM (active) and 16.7 µM (active) and 18.1 µM (active); in assay [5], 16.9 µM (active); in assay [6], 35 µM (active). Also, the concentration at half-maximal activity (AC50) was 21.9 µM (active) in assay [7] and 33.6 µM (active) in assay [8].
Consider `O=C(N[C@H]1CN2CCC1CC2)c1cc2ccoc2cn1`, for which the result in assay [1], in [2], in assay [3], in assay [10], in [9] and in [4] was inactive. Also, the compound was classed as inactive in assay [5], in assay [6], in [7] and in [8].
On to `O=S(=O)(O)C(F)(F)C(F)(F)C(F)(F)C(F)(F)C(F)(F)C(F)(F)F`, for which the call in assay [1], in [2], in assay [3], in [10], in assay [4] and in [5] was inactive. For the same compound, the outcome in [6], in assay [7] and in [8] was inactive. Further, the concentration at half-maximal activity (AC50) in assay [9] is 132 µM (active) [middle of 4 runs].
Turning to `ClC(Cl)=C(c1ccc(Cl)cc1)c1ccc(Cl)cc1`, the AC50 in assay [1] was 61.1 µM (active) and 100 µM (active); in assay [2], 100 µM (active) and 114 µM (active) and 152 µM (active); in assay [3] it was 169 µM (active) and 129 µM (active); in assay [4] it was 145 µM (active) and 152 µM (active) and 154 µM (active); in [6] it was 29.4 µM (active); in assay [7], 33.4 µM (active). In addition, the concentration at half-maximal activity (AC50) in assay [8] was 31.3 µM (active). For the same compound, the compound was called inactive in assay [1], in assay [3], in assay [4] and in assay [5].
As to `Nc1ccc(-c2ccc(N)cc2)cc1`, the compound was called inactive in [1], in [2], in assay [3], in assay [9], in assay [4] and in assay [5]. Besides, the result in assay [7] and in assay [8] was inactive. Besides, in [6], the AC50 is 3.97 µM (active).
As to `C[C@]12CCC(=O)C=C1CC[C@@H]1[C@@H]2CC[C@@]2(C)[C@H]1CC[C@]2(C)O`, the concentration at half-maximal activity (AC50) is 21.6 µM (active) in assay [1] and 58.8 µM (active) in assay [5]. For the same compound, the call in [1], in assay [2], in assay [3], in [4], in assay [5] and in [6] was inactive. Also, the outcome in [7] and in assay [8] was inactive.
On to `CCCCCCCCOC(=O)c1ccccc1C(=O)OCCCCCCCC`, for which the result in assay [1], in assay [2], in assay [3], in assay [10], in assay [9] and in assay [4] was inactive. The result in assay [5], in assay [6], in assay [7] and in [8] was inactive.
In the case of `CCC(=O)O[C@H]1CC[C@H]2[C@@H]3CCC4=CC(=O)CC[C@]4(C)[C@H]3CC[C@]12C`, the AC50 in assay [1] is 122 µM (active); in assay [3] it was 165 µM (active) and 163 µM (active); in assay [4] it was 186 µM (active) and 73.4 µM (active) and 100 µM (active); in [5] it was 100 µM (active); in assay [6] it was 31.4 µM (active); in assay [7], 24.9 µM (active). Further, the AC50 in assay [8] was 35.6 µM (active). Moreover, the call in assay [1], in assay [2], in assay [3], in assay [4] and in assay [5] was inactive.
As to `c1cc2ccc3cccc4ccc(c1)c2c34`, the compound was called inactive in [1], in assay [2], in [3], in assay [9], in [4] and in assay [5]. Moreover, the result in assay [7] and in assay [8] was inactive. Further, the AC50 in assay [6] is 5.47 µM (active).
Consider `O=C(O)C(F)(F)C(F)(F)C(F)(F)C(F)(F)C(F)(F)F`, for which the call in assay [1], in assay [2], in assay [3], in assay [9], in assay [4] and in assay [5] was inactive. Besides, the result in [6], in assay [7] and in assay [8] was inactive.
For `CC#Cc1cc(C)nc(Nc2ccccc2)n1`, the compound was called inactive in assay [1], in assay [2], in assay [3], in [10], in assay [4] and in [5]. Moreover, the result in assay [6], in [7] and in assay [8] was inactive.
On to `CC(C)(c1ccccc1)c1ccc(O)cc1`, for which the compound was called inactive in assay [1], in assay [2], in [3], in [4] and in assay [5]. For the same compound, the concentration at half-maximal activity (AC50) in assay [2] is 49.6 µM (active); in assay [3], 33.4 µM (active); in assay [4], 54.7 µM (active) and 33.4 µM (active); in [5], 57 µM (active); in assay [6], 30.5 µM (active); in assay [7], 31.1 µM (active). The half-maximal activity concentration (AC50) in assay [8] was 32.9 µM (active).
